From PubChem BioAssay AID540335 (Broad Institute, 2011)
In all, about 1,300 compounds went through this assay and about 270 (21%) were called active. A selection follows. Entries with a potency or affinity are not part of this list. Values without a mark were called inactive.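 The calls were made as follows: active = dose-dependent rise or fall in viability, either side of zero, with half-maximal concentration at or below a set limit; inconclusive = flat curve at 30 to 70% viability loss, or poor fit; inactive = flat within 30% either way, or potency beyond limit.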

assay: A375 melanoma cell viability reduction, dose response, counter-screen for MITF modulator project, cherry-pick samples, set 2 (AID 540335); conditions: CellTiter-Glo ATP luminescence, 24 h; series mostly up to 35 µM; activity change, negative = decreased viability: at the top concentration;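 also: A375 human melanoma cells which do not depend on MITF; 0% = median of neutral control wells and 100% = double that signal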

Row | SMILES | activity change, negative = decreased viability [%]
1 | Cc1ccc2oc(C(Cl)(Cl)Cl)cc(=O)c2c1 | -16.5
2 | O=C(Nc1cccnc1Cl)c1cc(-c2ccco2)on1 | 7.02
3 | CCN(CC)S(=O)(=O)c1ccc(N2CCCC2)c(NC(=O)c2ccc([N+](=O)[O-])o2)c1 | -10.5
4 | O=C(Nc1ccc(N2CCN(C(=O)c3ccccc3)CC2)cc1)c1ccc([N+](=O)[O-])o1 | 37.8
5 | O=C(CCl)N1CCN(S(=O)(=O)c2ccc3c(c2)CCC3)CC1 | -14
6 | Cc1cc(C)c2c(N)c(C(=O)Nc3ncc(C)s3)sc2n1 | -18.7
7 | O=C(Nc1ccccc1)NN(C(=O)CCl)c1ccccc1 | -6.28
8 | O=C(CCl)N(c1ccccc1)c1c[nH]c2ccccc12 | -4.62
9 | N#C/C(=C\c1ccc(OCc2ccc(C(=O)O)cc2)cc1)C(=O)N1CCOCC1 | -3.63
10 | O=C(C#Cc1ccccc1)c1cccc([N+](=O)[O-])c1 | 3.14
11 | COc1ccc(C)cc1Nc1nc(N)c2cc(OC)c(OC)cc2n1 | -21.9
12 | COc1cccc(-c2ccc3c(N)c(C(=O)NC4CC4)sc3n2)c1 | 13.8
13 | O=C(Nc1ccc([N+](=O)[O-])cc1)c1ccccc1 | -0.714
14 | O=C(O)c1ccc(C(=O)Nc2ccc(F)cc2)cc1 | -13.5
15 | Cn1cc([N+](=O)[O-])c(C(=O)Nc2nc(-c3ccc(Cl)cc3)cs2)n1 | -6.64
16 | COc1ccc(C(NC(C)=O)c2ccc3cccnc3c2O)c(OC)c1 (stereo not drawn) | -33.9
17 | COc1cccc(NC(=O)Nc2cccc(C(=O)O)c2)c1 | 1.68
18 | COc1cc(OC)cc(C(=O)Nc2ccc3c(c2)OCCO3)c1 | -32.1
19 | COC(=O)CCS(=O)(=O)c1nc(-c2ccccc2)cc(C(F)(F)F)n1 | 47.7
20 | Cc1nc(C)c(C(=O)N/N=C/c2cc(Br)ccc2O)s1 | -27.5
21 | O=C(N/N=C/c1cccc2cccnc12)c1ccccc1O | -38
22 | Cc1ccc(C#CC[N+]2(CC#Cc3ccc(C)cc3)CCCCC2)cc1 | -31.7
23 | O=C(Nc1nc(-c2ccccn2)cs1)c1ccc([N+](=O)[O-])o1 | -35.5
24 | CS(=O)(=O)N1CCN(c2ccc(NC(=O)c3ccc([N+](=O)[O-])o3)cc2)CC1 | 4.88
25 | Cc1cccc(NC(=O)c2ccc([N+](=O)[O-])o2)c1C | -10.1
26 | COc1cc(/C=N/N=C(N)N)ccc1OCc1ccc(Cl)cc1 | -96.4
27 | Cc1cc(NC(=O)c2ccc([N+](=O)[O-])o2)ccc1NC(=O)c1ccco1 | -30.9

Row | SMILES | activity change, negative = decreased viability [%]
28 | COc1ccccc1NS(=O)(=O)c1cc(NC(=O)c2ccc(Cl)nc2)ccc1Cl | -3.13
29 | CCCCNc1nc(=S)n(-c2ccccc2)c(C)c1C(C)=O | 8.62
30 | CC(=O)Nc1ccc2c(c1)ncn2-c1ccccc1 | 8.14
31 | CC(=O)Nc1ccc(-c2nc3ccccc3o2)cc1 | 8.49
32 | Cn1nc([N+](=O)[O-])nc1S(C)(=O)=O | -14.2
33 | CS(=O)(=O)c1ncc(Cl)c(C(=O)Nc2ccc(N3CCOCC3)cc2)n1 | -15.9
34 | O=C(c1ccc(S(=O)(=O)Cc2ccccc2Cl)c([N+](=O)[O-])c1)N1CCN(c2ccccn2)CC1 | -4.16
35 | O=C(Cc1ccc2c(c1)OCO2)NN=Cc1ccc([N+](=O)[O-])o1 | -3.36
36 | Cn1nnnc1Sc1ncnc2scc(-c3cccs3)c12 | 6.26
37 | O=C(NC1CCCC(C(F)(F)F)C1)c1ccc([N+](=O)[O-])o1 (stereo not drawn) | 18.6
38 | CC(O)CNC(=O)C1CCN(Cc2ccc(OCc3ccccc3)cc2)CC1 (stereo not drawn) | 1.88
39 | CCCN1CCC(NCc2cn(C)nc2-c2ccc(Oc3ccccc3)cc2)CC1 | -5.6
40 | O=C(O)c1ccc(N/N=C/c2ccc3nccnc3c2)cc1 | -35.1
41 | Cc1ccc(C(=O)N/C(=C\c2ccc(-c3ccccc3[N+](=O)[O-])o2)C(=O)NCCN(C)C)cc1 | -8.4
42 | CCOCCCNC(=O)/C(C#N)=C/c1ccc([N+](=O)[O-])o1 | 4.45
43 | CN(C)CCCNC(=O)/C(=C\c1ccc(-c2ccc(Br)cc2)o1)NC(=O)c1ccccc1 | -70.8
44 | Cc1ccc(-c2nc(C(=O)NCCCN(C)C)cc3c2[nH]c2ccccc23)cc1 | -4.39
45 | CCN(CC)CCC(=O)N1C/C(=C/c2ccccc2)C(=O)/C(=C\c2ccccc2)C1 | 71.7
46 | COc1cc(NC(=O)COc2ccccc2[N+](=O)[O-])ccc1NC(=O)c1cccs1 | -36.8
47 | O=C(Cn1ncc(Cl)c(Cl)c1=O)Nc1ccc2c(c1)OCO2 | 26.9
48 | O=C(c1ccccc1)c1cc(Cl)ccc1N1C(=O)C=CC1=O | -30.6
49 | O=C(N/N=C/c1ccc([N+](=O)[O-])o1)c1ccc(O)cc1 | -17.7
50 | Cc1cc(Sc2ncnc(N)c2[N+](=O)[O-])ncn1 | -35.7
51 | Cc1cccc2sc(N(CCCN(C)C)C(=O)c3nc4ccccc4s3)nc12 | -16.6
52 | COc1cccc2sc(N3CCN(C(=O)c4ccc([N+](=O)[O-])o4)CC3)nc12 | -6.34
53 | CN(C)c1ccc(C2=NOC(CN3C(=O)c4ccccc4S3(=O)=O)C2)cc1 (stereo not drawn) | 1.39
